Results on 12 compounds are retold here after ChEMBL document CHEMBL5308541, “MAIP: An Open-Source Tool to Enrich High-Throughput Screening Output and Identify Novel, Druglike Molecules with Antimalarial Activity” (ACS Med Chem Lett, 2023).

About 540 (0.36%) of roughly 150,000 compounds showed an effect of 50% or more. The list comes from a sample in which strong results are over-represented; it also holds similar structures and randomly drawn compounds.

This assay concerns Plasmodium falciparum. The assay is described as follows: Primary screen in NF54 nanoGlo assay, in single point, at 2uM, 72h; a lower Z score goes with more inhibition. It counts as functional, Erythrocyte. As to conditions: timepoint 72 hour.
What is called % Inhibition is the drop in the measured response relative to a control, in per cent. In the case of `CC(C)(C)c1ccc(CNC[C@H](O)c2ccc(F)cc2F)cc1`, the “% Inhibition” value amounted to 94% and the Z score was -16.43.
Taken in the same sequence, the figures for `CC(C)c1nc(N2CCC[C@@]3(CCNC3)C2)c2cc[nH]c2n1` were 2% and -0.48.
The like results for `c1ccc(-c2cncnc2N2CC[C@]3(CCNC3)C2)cc1` were, in that order, -14% and 2.09.
Taken in the same sequence, the figures for `CN(C)CC12CNCC1CN(c1ccnc3cc(Cl)ccc13)C2` (centres undefined) were 97% and -19.2.
`Fc1ccc(N2CC[C@H](CN3CCC(c4c[nH]c5ccccc45)(c4c[nH]c5ccccc45)CC3)C2)cc1`: the “% Inhibition” value was determined as 95% and the Z score is given as -18.87.
As for `Cc1ccc(CNc2ncnc(N)c2Cl)c(N2CCCC2)n1`, the “% Inhibition” value is 50% and the Z score is recorded as -8.64.
In the case of `CCc1nnc(NCc2ccc(C)nc2N2CCCC2)nc1CC`, the “% Inhibition” value is recorded as -19% and the Z score amounted to 2.94.
The like results for `Cc1ccc([C@@H](O)CNCc2cc(O)cc(Cl)c2)cc1` were, in that order, 7% and -1.59.
For `O[C@@H](CNCc1ccc2c(c1)CCO2)c1ccc(F)c(F)c1`, the “% Inhibition” value is on record as 72% and the Z score is reported as -12.64.
For the compound `Fc1ccc(C2=CCN(C[C@@H]3CCCN4CCCC[C@H]34)CC2)cc1`, the “% Inhibition” value amounted to 0% and the Z score is -0.03.
The like results for `CN1CCN(c2ccc(C(F)(F)F)cc2NCc2cnc[nH]2)CC1` were, in that order, 52% and -7.95.
Taken in the same sequence, the figures for `Clc1ccc(CNCCN2CCC3(C2)OCCO3)c2ncccc12` were -1% and 0.17.
